Out of some 310,000 compounds screened, about 14,000 (4.5%) showed an effect of 50% or more. The effect is printed as a negative number. The sample as a whole holds a higher share of strong results than the screen did.
target: human ether-à-go-go-related gene (hERG) potassium channel (human, UniProt Q12809); assay: primary screen, population patch clamp on CHO cells stably expressing hERG; higher = less effect of the substance
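Also: peak tail current of the secondary pulse compared with the same well before compound.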

Sequence of human ether-à-go-go-related gene (hERG) potassium channel (Q12809 whole entry, looked up): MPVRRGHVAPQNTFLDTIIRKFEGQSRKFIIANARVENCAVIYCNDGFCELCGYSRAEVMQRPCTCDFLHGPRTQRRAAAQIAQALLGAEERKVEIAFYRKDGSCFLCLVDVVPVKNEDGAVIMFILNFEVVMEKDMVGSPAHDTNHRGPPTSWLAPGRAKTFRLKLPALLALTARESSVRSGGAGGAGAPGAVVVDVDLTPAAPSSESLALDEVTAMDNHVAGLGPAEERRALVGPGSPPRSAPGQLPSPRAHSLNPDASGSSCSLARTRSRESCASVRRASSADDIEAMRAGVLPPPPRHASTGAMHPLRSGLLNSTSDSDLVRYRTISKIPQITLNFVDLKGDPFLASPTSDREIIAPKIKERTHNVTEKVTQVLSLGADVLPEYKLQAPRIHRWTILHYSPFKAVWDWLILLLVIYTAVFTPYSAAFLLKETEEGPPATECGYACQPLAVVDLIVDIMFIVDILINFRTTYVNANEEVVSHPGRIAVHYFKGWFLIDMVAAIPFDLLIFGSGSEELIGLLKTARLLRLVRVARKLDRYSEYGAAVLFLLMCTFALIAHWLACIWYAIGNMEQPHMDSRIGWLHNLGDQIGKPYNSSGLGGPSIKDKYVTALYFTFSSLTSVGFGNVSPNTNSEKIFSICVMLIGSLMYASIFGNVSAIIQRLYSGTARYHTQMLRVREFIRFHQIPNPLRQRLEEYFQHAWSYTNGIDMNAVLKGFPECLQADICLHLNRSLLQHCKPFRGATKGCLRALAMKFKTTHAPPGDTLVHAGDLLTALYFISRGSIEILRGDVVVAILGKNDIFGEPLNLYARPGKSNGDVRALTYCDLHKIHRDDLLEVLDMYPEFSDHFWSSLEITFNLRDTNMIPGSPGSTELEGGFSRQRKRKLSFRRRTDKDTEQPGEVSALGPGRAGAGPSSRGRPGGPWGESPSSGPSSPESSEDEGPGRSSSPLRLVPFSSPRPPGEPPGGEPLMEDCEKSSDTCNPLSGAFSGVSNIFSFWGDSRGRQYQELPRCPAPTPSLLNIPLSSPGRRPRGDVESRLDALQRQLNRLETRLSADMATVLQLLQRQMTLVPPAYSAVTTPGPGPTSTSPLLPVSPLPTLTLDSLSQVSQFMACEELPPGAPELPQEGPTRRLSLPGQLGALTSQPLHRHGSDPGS

Going from `Cn1c2c(c(=O)n(C)c1=O)C(c1cc3c(cc1Br)OCO3)CC(=O)N2` (stereo not drawn) to `COc1ccc(N(C(=O)c2ccc3c(c2)OCO3)C2C=CS(=O)(=O)C2)c(OC)c1` (stereo not drawn), the “hERG current change (%, negative = inhibition) at 10uM” value falls from 3.46% to -22.3%.

Compared with `O=C(c1ccc(Cn2c(=O)[nH]c3ccsc3c2=O)cc1)N1CCN(c2ccccc2)CC1`, `COc1ccccc1N1CCN(C(=O)CCN2C(=O)c3cccc4cccc(c34)C2=O)CC1` is higher in “hERG current change (%, negative = inhibition) at 10uM” value: 7.23% for the first, 15.5% for the second.

Going from `Cc1ccccc1C(=O)N1CCC(C(=O)Nc2nc3ccc(F)cc3s2)CC1` to `Cc1ccc(-c2cc(C(=O)N3CCOCC3)c3cc(C)ccc3n2)cc1`, the “hERG current change (%, negative = inhibition) at 10uM” value rises from -42.8% to -4.82%.

First: CC(Sc1nc2cc(Cl)ccc2s1)C(=O)Nc1ccc2c(c1)OCO2 (stereo not drawn)
Second: C=CCn1c(SCC(=O)Nc2ccc3c(c2)OCO3)nnc1-c1ccccc1OC
The “hERG current change (%, negative = inhibition) at 10uM” value of the first is higher: 6.08% for the first, -7.02% for the second.

Compared with `COc1ccccc1OCCCCN1CCN(c2ccccc2OC)CC1.O=C(O)C(=O)O`, `COc1ccccc1N1CCN(CCCCOc2c(OC)cccc2OC)CC1.O=C(O)C(=O)O` is lower in “hERG current change (%, negative = inhibition) at 10uM” value: -43.1% for the first, -57.9% for the second.

Going from `Cc1ccccc1OCCCCCCN1CCNCC1.O=C(O)C(=O)O` to `COc1ccccc1N1CCN(CCCCOc2ccc(C)cc2C)CC1.O=C(O)C(=O)O`, the “hERG current change (%, negative = inhibition) at 10uM” value falls from -1.56% to -50.3%.

Compared with `COc1ccccc1N1CCN(C(=O)COc2cc(C)ccc2C)CC1`, `COc1ccccc1N1CCN(C(=O)CN2C(=O)c3ccccc3C2=O)CC1` is higher in “hERG current change (%, negative = inhibition) at 10uM” value: -18.3% for the first, 11.9% for the second.

Going from `CCOc1ccccc1N1CCN(C(=O)CCCN2C(=O)c3cccc4cccc(c34)C2=O)CC1` to `COc1ccccc1N1CCN(C(=O)CCCN2C(=O)c3cccc4cccc(c34)C2=O)CC1.Cl`, the “hERG current change (%, negative = inhibition) at 10uM” value falls from -8.72% to -70.9%.

Going from `COc1ccccc1N1CCN(CCOc2c(OC)cccc2OC)CC1.Cl` to `Br.COc1ccccc1N1CCN(CCCCN2C(=O)c3ccccc3C2=O)CC1`, the “hERG current change (%, negative = inhibition) at 10uM” value falls from -34.6% to -53.5%.

Going from `COc1ccccc1N1CCN(CCN2C(=O)CC(=C3c4ccccc4-c4ccccc43)C2=O)CC1.Cl` to `COC(=O)C1=C(c2ccc(F)cc2OCc2ccccc2)C[C@@H]2CC[C@H]1N2C(=O)NCCCc1ccccc1`, the “hERG current change (%, negative = inhibition) at 10uM” value rises from 0.408% to 4.96%.

First: CCN(Cc1ccccc1)C(=O)CN1C(=O)NC(CC)(c2ccc(F)cc2)C1=O (stereo not drawn)
Second: CCOc1ccc(CN(C)C(=O)Cc2c[nH]c3ccccc23)cc1
The “hERG current change (%, negative = inhibition) at 10uM” value of the first is lower: -7.55% for the first, 12% for the second.

First: CCn1ncc(Br)c1C(=O)Nc1sc2c(c1C(=O)OC)CCC2
Second: NC(=O)c1c(NC(=O)c2cccnc2)sc2c1CCCC2
The “hERG current change (%, negative = inhibition) at 10uM” value of the first is lower: -40.8% for the first, 17.5% for the second.

Going from `O=C(Cc1ccc(F)cc1)NC1CCS(=O)(=O)C1` (stereo not drawn) to `O=C(Nc1cccn(Cc2ccc(F)cc2)c1=O)NC1CCCCC1`, the “hERG current change (%, negative = inhibition) at 10uM” value falls from 9.36% to -36.2%.

Compared with `Cc1cc(-c2ccccc2)oc(=O)c1NC(=O)c1ccccc1`, `Cc1cccc(Nc2ccccc2C(=O)O)c1C` is lower in “hERG current change (%, negative = inhibition) at 10uM” value: 3.11% for the first, 2.88% for the second.

Going from `O=C(N/N=C/c1ccc([N+](=O)[O-])cc1)c1cccnc1` to `O=C(N/N=C/c1ccc[nH]1)c1ccncc1`, the “hERG current change (%, negative = inhibition) at 10uM” value rises from 0.658% to 20.2%.

Compared with `CN1CCc2c(sc3c2c(=O)n(-c2ccccc2)c2nnc(SCc4ccc(Cl)cc4)n32)C1`, `O=C(Cn1nnc(-c2ccccc2)n1)N1CCN(S(=O)(=O)c2ccc(Cl)cc2)CC1` is higher in “hERG current change (%, negative = inhibition) at 10uM” value: -2.08% for the first, 3.96% for the second.

Compared with `CCCCSCCCNC(=O)CCCN1C(=O)c2ccccc2Sc2ncccc21`, `COc1ccccc1CNC(=O)CCC(=O)n1ncc2cc(C)ccc21` is higher in “hERG current change (%, negative = inhibition) at 10uM” value: -27.6% for the first, 0.647% for the second.

First: Cc1cc(C(=O)N(C)CC2CCCN(CCc3ccc(F)cc3)C2)c(C)o1 (stereo not drawn)
Second: CCN(CC1CCCN(CCc2cccc(F)c2)C1)C(=O)c1cc(C)oc1C (stereo not drawn)
The “hERG current change (%, negative = inhibition) at 10uM” value of the first is lower: -75.7% for the first, -66.8% for the second.

Going from `CN(C)CCN(CC1CCCN(Cc2ccccc2F)C1)C(=O)Cc1c(F)cccc1F` (stereo not drawn) to `CCN(CC1CCCN(CCc2cccc(F)c2)C1)C(=O)c1cc2ccccc2o1` (stereo not drawn), the “hERG current change (%, negative = inhibition) at 10uM” value falls from -9.05% to -79.6%.

Going from `C=CCC(=O)N(CC)CC1CCCN(CCc2cccc(F)c2)C1` (stereo not drawn) to `CCN(CC1CCCN(CCc2cccc(F)c2)C1)C(=O)c1ccc(CSC)o1` (stereo not drawn), the “hERG current change (%, negative = inhibition) at 10uM” value falls from -54.2% to -74.5%.

First: CCN(CC)C(=O)C1CCCN(Cc2cccc(F)c2)C1 (stereo not drawn)
Second: O=C(NCC1CCCN(Cc2cccc(F)c2)C1)c1cccc2ccccc12 (stereo not drawn)
The “hERG current change (%, negative = inhibition) at 10uM” value of the first is higher: 7.43% for the first, -17.6% for the second.

Going from `CSCc1ccc(C(=O)N2CCCC(Nc3ccc(F)cc3)C2)o1` (stereo not drawn) to `CCc1ccccc1NC(=S)NC1CC2CCC(C1)N2Cc1ccc(F)cc1` (stereo not drawn), the “hERG current change (%, negative = inhibition) at 10uM” value falls from -18.7% to -42%.

Going from `O=S(=O)(c1cccc(-c2nnc(-c3cccnc3)o2)c1)N1CCCCC1` to `O=C(Nc1sc2c(c1C(=O)O)CCCCC2)c1cccnc1`, the “hERG current change (%, negative = inhibition) at 10uM” value rises from -25% to 16.7%.

Going from `CCOC(=O)Cc1csc(NC(=O)COc2ccccc2OCC)n1` to `COc1ccccc1C(=O)COC(=O)CSC(C)C(=O)Nc1cc(C)on1` (stereo not drawn), the “hERG current change (%, negative = inhibition) at 10uM” value rises from -24.2% to -13.7%.

Compared with `O=S(=O)(Cc1ccccc1Cl)c1ncn[nH]1`, `COc1cccc(NC(=O)CCS(=O)(=O)c2cccs2)c1` is lower in “hERG current change (%, negative = inhibition) at 10uM” value: 14.2% for the first, 14% for the second.

First: O=C(c1cc2ccccc2o1)N1CCN=C1SCc1cccc(F)c1
Second: O=C(C1CC1)N(Cc1ccco1)c1nc(-c2ccccc2)cs1
The “hERG current change (%, negative = inhibition) at 10uM” value of the first is higher: -7.82% for the first, -8.62% for the second.

Going from `O=C(CN(C(=O)CCC(=O)Nc1ccccn1)c1ccc2c(c1)OCO2)NCc1ccc(F)cc1` to `O=C(Nc1ccc(-c2nnn(CC(=O)N3CCN(C(=O)c4ccco4)CC3)n2)cc1)c1ccc(F)cc1`, the “hERG current change (%, negative = inhibition) at 10uM” value falls from 9.42% to 3.09%.

Going from `O=C(Nc1ccccc1-c1ccccc1)NC1CC2CCCC(C1)N2Cc1ccc(F)cc1` (stereo not drawn) to `O=C(Nc1ccccc1-c1ccccc1)NC1CC2CCCC(C1)N2CCc1ccccc1` (stereo not drawn), the “hERG current change (%, negative = inhibition) at 10uM” value rises from -66.4% to -53.3%.

Going from `CCOc1ccccc1NC(=O)NC1CC2CCCC(C1)N2Cc1nnnn1CCc1ccccc1` (stereo not drawn) to `CCNC(=S)NC1CC2CCCC(C1)N2CCc1ccccc1` (stereo not drawn), the “hERG current change (%, negative = inhibition) at 10uM” value falls from -5.67% to -48.7%.

Compared with `CC(=O)c1c(C)[nH]c(C(=O)OCC(=O)N2CC(C)OC(C)C2)c1C` (stereo not drawn), `CCOC(=O)C1=C(C)N(C)C(=S)N(C)C1c1ccc(OC)cc1` (stereo not drawn) is lower in “hERG current change (%, negative = inhibition) at 10uM” value: 20.7% for the first, -10.5% for the second.

First: CCCCNC(=O)/C=C/c1ccc(S(=O)(=O)Nc2ccc(OC)cc2)cc1
Second: CN(C)S(=O)(=O)c1ccc(C(=O)OCC(=O)NCc2ccco2)cc1
The “hERG current change (%, negative = inhibition) at 10uM” value of the first is lower: 3.52% for the first, 11.6% for the second.

Compared with `Cc1cnc(NC(=O)C2(c3ccccc3)CC2)s1`, `O=C(Oc1ccc2ccccc2c1)C1CCC1` is higher in “hERG current change (%, negative = inhibition) at 10uM” value: 7.07% for the first, 17% for the second.

First: CC(C)NC(=O)c1sc2c(c1C(=O)Nc1cccnc1)CCCC2
Second: COc1ccc(C(=O)Nc2ccc(-c3nnn(CC(=O)N4CCN(C(=O)c5ccco5)CC4)n3)cc2)cc1
The “hERG current change (%, negative = inhibition) at 10uM” value of the first is lower: -69.7% for the first, 7.09% for the second.

Going from `Cc1cc(-c2onc(C)c2C(=O)Oc2ccc(Cl)cc2)no1` to `Cc1ccc(C2=NOC(=O)/C2=C\c2ccc(C)o2)cc1`, the “hERG current change (%, negative = inhibition) at 10uM” value rises from -2.56% to 6.75%.

First: Cc1cc(C)nc(SCCn2c(N3CCCCC3)nc3c2c(=O)n(C)c(=O)n3C)n1
Second: Cc1ccccc1-c1nnn(CC(=O)N2CCN(C(=O)c3ccco3)CC2)n1
The “hERG current change (%, negative = inhibition) at 10uM” value of the first is higher: -4.05% for the first, -40.1% for the second.

Compared with `CC1(C)CC(=O)C=C(NC2CCCCCC2)C1`, `c1ccc2c(c1)CCCN2Cc1nnnn1C1CCCC1` is lower in “hERG current change (%, negative = inhibition) at 10uM” value: -1.93% for the first, -3.84% for the second.

First: O=C(Nc1ccc(-c2nnn(CC(=O)N3CCN(C(=O)c4ccco4)CC3)n2)cc1)c1ccccc1F
Second: O=C(Cn1nnc(-c2ccc(Cl)cc2)n1)N1CCN(C(=O)c2ccco2)CC1
The “hERG current change (%, negative = inhibition) at 10uM” value of the first is higher: -53.2% for the first, -65% for the second.

Compared with `O=C(N/N=C\c1cccnc1)C1c2ccccc2Oc2ccccc21`, `Cc1ccc2c(c1)C1CN(C)CCC1N2CC(=O)N(C)c1ccccc1` (stereo not drawn) is higher in “hERG current change (%, negative = inhibition) at 10uM” value: 0.415% for the first, 6.34% for the second.

First: Cc1ccc2c(c1)C1CN(C)CCC1N2C(=O)c1cccc(S(=O)(=O)N(C)C)c1.c1ccccc1 (stereo not drawn)
Second: Cc1ccc2c(c1)C1CN(C)CCC1N2S(=O)(=O)c1ccccc1F (stereo not drawn)
The “hERG current change (%, negative = inhibition) at 10uM” value of the first is higher: -25% for the first, -32.4% for the second.

First: Cc1ccc2c(c1)C1CN(C)CCC1N2Sc1ccccc1[N+](=O)[O-] (stereo not drawn)
Second: Cc1ccc2c(c1)[C@@H]1CN(C)CC[C@@H]1N2S(=O)(=O)c1ccc([N+](=O)[O-])cc1.Cl
The “hERG current change (%, negative = inhibition) at 10uM” value of the first is higher: -62.8% for the first, -75% for the second.

Going from `Cc1ccc2c(c1)[C@@H]1CN(C)CC[C@@H]1N2S(=O)(=O)c1ccc(F)cc1.Cl` to `Cc1ccc2c(c1)C1CN(C)CCC1N2S(=O)(=O)c1ccc(C#N)cc1` (stereo not drawn), the “hERG current change (%, negative = inhibition) at 10uM” value falls from -29.1% to -72.8%.

Going from `Cc1ccc2c(c1)C1CN(C)CCC1N2S(=O)(=O)c1ccc(Oc2ccc([N+](=O)[O-])cc2)cc1` (stereo not drawn) to `Cc1ccc2c(c1)C1CN(C)CCC1N2C(=O)COc1ccc(S(=O)(=O)N2CCOCC2)cc1` (stereo not drawn), the “hERG current change (%, negative = inhibition) at 10uM” value rises from -21.3% to -15.8%.

— publication PMC4336329 (PLoS ONE, 2015)
